Here are results for 10 molecules from PubChem BioAssay (NCI).

The panel holds about 83,000 compounds, 20% with a hit somewhere; the sample as a whole holds those more often.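 For each line, cells grew in 96-well plates with the test compound present at a single concentration for 48 hours.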 Values without a mark were called inactive. Activity calls are given as the source filed them. How the source made its calls: active means growth percent below 10; inactive means the rest.

Some test systems named below: SR leukemia; RPMI-8226 leukemia; OVCAR-8 ovarian; OVCAR-5 ovarian; SK-OV-3 ovarian; IGROV1 ovarian; OVCAR-3 ovarian; HS 578T breast; NCI/ADR-RES ovarian; BT-549 breast; MDA-MB-435 melanoma; SW-620 colon; MCF7 breast; HCT-116 colon; HCC-2998 colon; KM12 colon; T-47D breast.
Common to all, as to assay: NCI-60 one-dose screen, 48 h (100 = growth as untreated, 0 = no growth, -100 = all killed)
Holding throughout (conditions): 10 µM unless noted

Take `Cc1ccc(S(=O)(=O)N/N=C2\CC3CCC2C3)cc1` (stereo unspecified): the growth in the test with SR leukemia was 103%; in the test with RPMI-8226 leukemia, 104%; in the test on OVCAR-8 ovarian it was 102%; in the test on OVCAR-5 ovarian, 98.9%; in the test on SK-OV-3 ovarian, 93.9%; in the test with IGROV1 ovarian, 101%. The growth is 113% with OVCAR-3 ovarian; 115% in the test on HS 578T breast; 119% in the test on NCI/ADR-RES ovarian; 107% with BT-549 breast; 103% in the test with MDA-MB-435 melanoma; 106% in the test on SW-620 colon. Moreover, the growth with MCF7 breast was 97%; in the test on HCT-116 colon, 103%; with HCC-2998 colon, 120%; in the test on KM12 colon, 105%.

For the molecule `CCN(CC)c1ccc2nc3ccc(N=Nc4ccc(O)cc4)cc3[n+](-c3ccccc3)c2c1`, the growth with SR leukemia was 49%; with RPMI-8226 leukemia, 30.6%; with OVCAR-8 ovarian it was 56.8%; in the test with OVCAR-5 ovarian, 113%; with SK-OV-3 ovarian it was 89.7%; with IGROV1 ovarian, 8.59% (active). Moreover, the growth in the test with OVCAR-3 ovarian was -15.4% (active); with NCI/ADR-RES ovarian, 101%; in the test with T-47D breast it was 32.7%; with MDA-MB-435 melanoma it was 48.6%; in the test on MCF7 breast, -13.8% (active); in the test with HCT-116 colon, 8.46% (active). Also, the figures for the growth in the test with HCC-2998 colon and in the test with KM12 colon were 62.8% and 34.8%, respectively.

Turning to `Cc1cc2cn3c4ccc(O)cc4[nH]c(=O)c3c2cc1C`, the growth is -16.1% (active) in the test on SR leukemia; -37% (active) with RPMI-8226 leukemia; -13.2% (active) in the test on OVCAR-8 ovarian; 32.6% in the test with OVCAR-5 ovarian; -1.79% (active) with IGROV1 ovarian; -34.9% (active) in the test on OVCAR-3 ovarian. In addition, the growth in the test with HS 578T breast was -31.8% (active); with NCI/ADR-RES ovarian, 3.46% (active); in the test on MDA-MB-435 melanoma, 0.693% (active); with SW-620 colon it was -100% (active); in the test with MCF7 breast, -57.2% (active); in the test with HCT-116 colon, -100% (active). The growth with HCC-2998 colon was 24.1%; with KM12 colon, -36.9% (active).

As for `c1ccc(Nc2ccccn2)cc1`, the growth in the test with SR leukemia was 80.2%; with RPMI-8226 leukemia it was 89.1%; in the test on OVCAR-8 ovarian, 107%; in the test on OVCAR-5 ovarian, 106%; with SK-OV-3 ovarian it was 105%; in the test with OVCAR-3 ovarian it was 116%. The growth is 106% with HS 578T breast; 109% in the test on NCI/ADR-RES ovarian; 101% in the test with T-47D breast; 98.8% in the test with BT-549 breast; 112% in the test with MDA-MB-435 melanoma; 110% with SW-620 colon. The results for the growth in the test with HCT-116 colon, in the test on HCC-2998 colon and in the test on KM12 colon were 103%, 114% and 104%, respectively.

For the molecule `CCCCCCCCC/C(=N\NC(=O)c1ccncc1)c1ccc(O)c(O)c1O`, the growth is 6.56% (active) with SR leukemia; 27.1% in the test with RPMI-8226 leukemia; 13.8% in the test on OVCAR-8 ovarian; 48.6% in the test with OVCAR-5 ovarian; 24.3% in the test with SK-OV-3 ovarian; 24.9% in the test with IGROV1 ovarian. Also, the growth in the test on OVCAR-3 ovarian was 25.6%; in the test on NCI/ADR-RES ovarian, 7.59% (active); in the test with T-47D breast it was 33.7%; in the test with BT-549 breast, 38.8%; with MDA-MB-435 melanoma, 53%; in the test on SW-620 colon, 43.1%. In addition, the growth in the test on MCF7 breast was 21.4%; in the test with HCT-116 colon, 26.7%; with HCC-2998 colon, 33.3%; in the test on KM12 colon, 22.4%.

With `CC1Cc2cc(F)ccc2-n2cccc21` (stereo unspecified), the growth with SR leukemia is 114%; in the test on RPMI-8226 leukemia, 111%; in the test with OVCAR-8 ovarian, 99.5%; with OVCAR-5 ovarian it was 95%; in the test on SK-OV-3 ovarian it was 101%; with IGROV1 ovarian it was 92%. Further, the growth in the test with OVCAR-3 ovarian is 109%; in the test on NCI/ADR-RES ovarian, 107%; with T-47D breast it was 102%; with BT-549 breast, 111%; in the test on MDA-MB-435 melanoma it was 96.9%; in the test on SW-620 colon, 96.1%. Further, the growth is 107% in the test with MCF7 breast, 114% in the test on HCT-116 colon, 106% with HCC-2998 colon and 110% with KM12 colon.

Regarding `CC(=O)c1ccc2c(c1)c1ccccc1n2C`, the growth is 77.9% in the test on SR leukemia; 93.2% with RPMI-8226 leukemia; 95.4% in the test on OVCAR-8 ovarian; 108% in the test with OVCAR-5 ovarian; 96.5% with SK-OV-3 ovarian; 87.6% in the test on IGROV1 ovarian. Moreover, the growth with OVCAR-3 ovarian is 108%; with NCI/ADR-RES ovarian, 91.2%; in the test on T-47D breast, 103%; with BT-549 breast it was 96.1%; in the test with MDA-MB-435 melanoma, 99.3%; in the test on SW-620 colon, 113%. Besides, the growth in the test with MCF7 breast is 86.4%; with HCT-116 colon, 96.7%; in the test on HCC-2998 colon, 100%; in the test on KM12 colon, 97.9%.

As to `Cc1ccc2c(c1)C(=O)CCS2`, the growth in the test on SR leukemia is 118%; with RPMI-8226 leukemia it was 100%; in the test on OVCAR-8 ovarian, 100%; in the test with OVCAR-5 ovarian, 97.5%; in the test with SK-OV-3 ovarian, 95%; in the test with IGROV1 ovarian, 104%. The growth in the test with OVCAR-3 ovarian was 115%; in the test with NCI/ADR-RES ovarian it was 111%; with BT-549 breast it was 101%; in the test on MDA-MB-435 melanoma, 104%; in the test with SW-620 colon, 97.1%; in the test with MCF7 breast it was 93.3%. The growth in the test with HCT-116 colon is 103%; with KM12 colon, 108%.

Take `COC(=O)c1ccc2[nH]c(O)c(C(=Nc3ccc(N(C)C(=O)CN4CCN(C)CC4)cc3)c3ccc(N)cc3)c2c1`: the growth in the test on SR leukemia is 3.76% (active); in the test on RPMI-8226 leukemia, 84%; with OVCAR-8 ovarian, 116%; in the test on OVCAR-5 ovarian it was 77.8%; in the test on SK-OV-3 ovarian it was 85.6%; in the test with IGROV1 ovarian, 46.6%. In addition, the growth in the test on OVCAR-3 ovarian was 96.2%; in the test with HS 578T breast it was 45.2%; in the test with NCI/ADR-RES ovarian, 113%; with BT-549 breast, 81.5%; with MDA-MB-435 melanoma, 90.6%; in the test on MCF7 breast, 40.7%. In addition, the growth in the test on HCT-116 colon is 41.4%; in the test on HCC-2998 colon, 108%; in the test on KM12 colon, 18.4%.

For `NC(CSC(c1ccccc1)(c1ccccc1)c1ccccc1)C(=O)NCC(=O)O` (stereo unspecified), the growth in the test on SR leukemia was 34.1%; in the test on RPMI-8226 leukemia, 49.3%; with OVCAR-8 ovarian, 70.7%; in the test with OVCAR-5 ovarian, 94.7%; in the test on SK-OV-3 ovarian it was 35%; in the test with IGROV1 ovarian, 72.6%. In addition, the growth is 98% in the test on OVCAR-3 ovarian; 108% in the test on NCI/ADR-RES ovarian; 70.4% with BT-549 breast; -5.86% (active) with MDA-MB-435 melanoma; 41.6% with SW-620 colon; 45% in the test with MCF7 breast. Also, the figures for the growth with HCT-116 colon, with HCC-2998 colon and in the test on KM12 colon were 40.8%, 28% and 77.5%, respectively.
